Laboratory results published in PubChem BioAssay (Tox21).
“And” between values parts separate entries of the source, which are not always exact repeats. Identical values can stand only once. Results filed as inconclusive are left out. A structure can be active in one record and inactive in another. The source made the active and inactive calls. Unless noted, calls come from the whole dose curve; as a rule, active = well fitted curve in the direction sought with a large enough effect in the repeat runs; inconclusive = weak or mixed curves; inactive = no such curve, though single readings can be large; an effect the other way counts as inactive or inconclusive.

Tests used:
[1] = qHTS assay to test for compound auto fluorescence at 535 nm (green) in HEK293 cells (AID 720680); note: % is set by controls: 0 for no effect and ±100 for the full control effect
[2] = qHTS assay to test for compound auto fluorescence at 460 nm (blue) in HEK293 cell free culture (AID 720681); note: % is set by controls: 0 for no effect and ±100 for the full control effect
How it was run: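 Compounds were added to cell-free DMEM with 10% FBS and fluorescence read directly. The blue channel used 405 nm excitation and 460 nm emission, with triamterene as the reference fluorophore.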

[3] = qHTS assay to test for compound auto fluorescence at 535 nm (green) in HEK293 cell free culture (AID 720682); note: % is set by controls: 0 for no effect and ±100 for the full control effect
How it was run: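 Each library compound, or DMSO control, is added by pintool to medium alone, comprising DMEM and 10% FBS. Emission at 535 nm following 485 nm excitation is quantified against fluorescein.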

[4] = qHTS assay to test for compound auto fluorescence at 590 nm (red) in HEK293 cell free culture (AID 720683); note: % is set by controls: 0 for no effect and ±100 for the full control effect
How it was run: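 Cell-free wells of DMEM with 10% FBS received compound, and intrinsic fluorescence was read at excitation/emission 540/590 nm. Values expressed as equivalence to Rose Bengal sodium.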

[5] = qHTS assay to test for compound auto fluorescence at 590 nm (red) in HepG2 cell free culture (AID 720684); note: % is set by controls: 0 for no effect and ±100 for the full control effect
How it was run: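 Auto fluorescence equivalency versus Rose Bengal sodium, red channel Ex/Em 540/590 nm; compounds in cell-free MEM/10% FBS; DMSO vehicle control.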

[6] = qHTS assay to test for compound auto fluorescence at 460 nm (blue) in HepG2 cell free culture (AID 720685); note: % is set by controls: 0 for no effect and ±100 for the full control effect
How it was run: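 Cell-free plates of MEM plus 10% FBS received 23 nL compound or DMSO vehicle; blue-channel (405/460 nm) intensity scored against triamterene as reference fluorophore.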

[7] = qHTS assay to test for compound auto fluorescence at 460 nm (blue) in HepG2 cells (AID 720687); note: % is set by controls: 0 for no effect and ±100 for the full control effect
How it was run: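 HepG2 cells in MEM with 10% FBS, attached overnight at 37 C, were exposed to compound or DMSO for 1 hr at 37 C, 5% CO2. Blue fluorescence was read at 405/460 nm, with triamterene as reference fluorophore.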

[8] = qHTS assay to identify small molecule antagonists of the glucocorticoid receptor (GR) signaling pathway - cell viability counter screen (AID 720693); note: nearly all actives have a fitted effect of over 55% in size; note: potency is the fitted concentration of half-maximal effect
[9] = qHTS assay for identifying genotoxic compounds that show differential cytotoxicity against isogenic chicken DT40 cell lines with known DNA damage response pathways - wild type cell line (AID 743012); note: nearly all actives have a fitted effect of over 60% in size; note: potency is the fitted concentration of half-maximal effect
How it was run: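 Luminescent ATP viability signal (CellTiter-Glo, 30 min RT) recorded after wild type DT40 cells were incubated with compounds for 40 h at 37 C/5% CO2.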

[10] = qHTS assay for identifying genotoxic compounds that show differential cytotoxicity against isogenic chicken DT40 cell lines with known DNA damage response pathways - Rev3 mutant cell line (AID 743014); note: nearly all actives have a fitted effect of over 55% in size; note: potency is the fitted concentration of half-maximal effect
[11] = qHTS assay for identifying genotoxic compounds that show differential cytotoxicity against isogenic chicken DT40 cell lines with known DNA damage response pathways - Rad54/Ku70 mutant cell line (AID 743015); note: nearly all actives have a fitted effect of over 60% in size; note: potency is the fitted concentration of half-maximal effect
[12] = qHTS assay to identify small molecule antagonists of the androgen receptor (AR) signaling pathway - cell viability counter screen (AID 743033; note: nearly all actives have a fitted effect of over 45% in size; note: potency is the fitted concentration of half-maximal effect)
[13] = qHTS assay to identify small molecule antagonists of the androgen receptor (AR) signaling pathway using the MDA cell line - cell viability counter screen (AID 743041; note: nearly all actives have a fitted effect of over 45% in size; note: potency is the fitted concentration of half-maximal effect)
How it was run: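 Compound exposure lasted 16 h at 37C in MDA-kb2 AR-luc cells stimulated with R1881. Protease-based CellTiter-Fluor reagent was applied for the final 30 min and fluorescence measured.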

[14] = biological target: Glucocorticoid receptor (Homo sapiens) (UniProt P04150); test: qHTS assay to identify small molecule agonists of the glucocorticoid receptor (GR) signaling pathway (AID 720691; active = well fitted activation curve with a large enough effect in the signal ratio in the repeat runs, not every such curve was filed as active; the % refers to the signal ratio; note: % is set by controls: 0 for no effect and ±100 for the full control effect)
Glucocorticoid receptor (Homo sapiens), sequence (P04150 whole entry, looked up): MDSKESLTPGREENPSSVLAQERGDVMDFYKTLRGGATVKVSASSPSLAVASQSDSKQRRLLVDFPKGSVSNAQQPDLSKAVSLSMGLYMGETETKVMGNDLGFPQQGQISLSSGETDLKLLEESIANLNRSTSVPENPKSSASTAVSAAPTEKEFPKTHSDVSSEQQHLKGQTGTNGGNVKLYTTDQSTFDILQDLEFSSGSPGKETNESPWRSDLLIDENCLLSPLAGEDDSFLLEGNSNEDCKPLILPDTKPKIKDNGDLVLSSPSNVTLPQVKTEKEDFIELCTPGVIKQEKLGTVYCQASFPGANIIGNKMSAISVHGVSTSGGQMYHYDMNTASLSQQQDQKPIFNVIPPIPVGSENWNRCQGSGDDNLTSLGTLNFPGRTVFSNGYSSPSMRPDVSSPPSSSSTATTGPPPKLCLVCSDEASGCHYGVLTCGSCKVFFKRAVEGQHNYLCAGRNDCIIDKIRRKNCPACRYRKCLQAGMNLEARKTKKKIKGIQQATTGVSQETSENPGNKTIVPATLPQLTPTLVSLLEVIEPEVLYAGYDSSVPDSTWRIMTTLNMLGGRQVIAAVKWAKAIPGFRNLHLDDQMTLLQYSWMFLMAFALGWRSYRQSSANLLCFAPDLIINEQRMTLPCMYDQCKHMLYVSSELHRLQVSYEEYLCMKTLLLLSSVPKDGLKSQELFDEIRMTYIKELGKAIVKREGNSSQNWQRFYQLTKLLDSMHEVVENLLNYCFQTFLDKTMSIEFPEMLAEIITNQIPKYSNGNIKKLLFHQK
How it was run: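 Cells: GR-bla HeLa, endogenous GR with stably integrated GRE-beta-lactamase reporter. Treatment 18 h, 37 C, compounds delivered in DMSO. Detection via LiveBLAzer B/G FRET substrate, 2 h RT, fluorescence intensity.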

[15] = biological target: Glucocorticoid receptor (Homo sapiens) (UniProt P04150); test: qHTS assay to identify small molecule antagonists of the glucocorticoid receptor (GR) signaling pathway (AID 720692; active = well fitted inhibition curve with a large enough effect in the signal ratio in the repeat runs, not every such curve was filed as active; the % refers to the signal ratio; note: potency is the fitted concentration of half-maximal effect)
How it was run: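 Quantitative HTS in antagonist format: HeLa cells expressing endogenous GR and a stably integrated GRE-bla reporter, stimulated with 5 nM dexamethasone (final) alongside test compounds for 18 h.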

[16] = qHTS assay to test for compound auto fluorescence at 535 nm (green) in HepG2 cell free culture (AID 720686); note: % is set by controls: 0 for no effect and ±100 for the full control effect
[17] = biological target: Androgen receptor (Homo sapiens) (UniProt P10275); test: qHTS assay to identify small molecule antagonists of the androgen receptor (AR) signaling pathway (AID 743035; active = well fitted inhibition curve with a large enough effect in the signal ratio in the repeat runs, not every such curve was filed as active; the % refers to the signal ratio; note: potency is the fitted concentration of half-maximal effect)
Androgen receptor (Homo sapiens), sequence (P10275 whole entry, looked up): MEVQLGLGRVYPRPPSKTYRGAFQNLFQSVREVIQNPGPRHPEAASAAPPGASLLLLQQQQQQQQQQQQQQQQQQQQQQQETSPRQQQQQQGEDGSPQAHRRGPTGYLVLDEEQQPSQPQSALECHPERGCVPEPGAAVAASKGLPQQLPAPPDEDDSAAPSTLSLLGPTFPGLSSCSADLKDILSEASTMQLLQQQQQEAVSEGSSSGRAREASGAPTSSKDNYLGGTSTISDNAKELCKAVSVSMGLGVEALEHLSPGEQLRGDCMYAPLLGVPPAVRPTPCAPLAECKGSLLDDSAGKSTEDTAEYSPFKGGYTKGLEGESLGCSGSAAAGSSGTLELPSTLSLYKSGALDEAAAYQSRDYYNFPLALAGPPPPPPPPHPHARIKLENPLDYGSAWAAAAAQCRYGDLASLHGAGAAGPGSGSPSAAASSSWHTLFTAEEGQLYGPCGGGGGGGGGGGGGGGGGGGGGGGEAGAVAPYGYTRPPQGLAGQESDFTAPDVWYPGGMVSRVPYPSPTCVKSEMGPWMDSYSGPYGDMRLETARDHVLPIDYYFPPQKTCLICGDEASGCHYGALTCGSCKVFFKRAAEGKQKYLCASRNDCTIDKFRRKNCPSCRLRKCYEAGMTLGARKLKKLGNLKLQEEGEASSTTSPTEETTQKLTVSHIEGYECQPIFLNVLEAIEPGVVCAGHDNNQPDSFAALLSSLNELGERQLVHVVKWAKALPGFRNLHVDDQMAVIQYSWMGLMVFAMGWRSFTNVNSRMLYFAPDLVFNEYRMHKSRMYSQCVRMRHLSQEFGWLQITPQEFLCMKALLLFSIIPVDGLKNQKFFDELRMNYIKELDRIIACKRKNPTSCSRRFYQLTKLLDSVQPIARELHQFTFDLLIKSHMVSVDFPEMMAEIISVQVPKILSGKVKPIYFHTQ
How it was run: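 Quantitative HTS of the Tox21 10K library used HEK293 AR-UAS-bla cells stimulated with R1881 alongside compound for 16 h at 37C, followed by beta-lactamase FRET detection (LiveBLAzer B/G, 2 h, RT).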

[18] = biological target: Androgen receptor (Homo sapiens) (UniProt P10275); test: qHTS assay to identify small molecule agonists of the androgen receptor (AR) signaling pathway using the MDA cell line (AID 743040; note: % is set by controls: 0 for no effect and ±100 for the full control effect; nearly all actives have a fitted effect of over 20% in size)
How it was run: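 Testing was done with the MDA-kb2 AR-luc line, a human breast carcinoma stably transfected with MMTV-luciferase containing AR and GR response elements. Cells were exposed 16 h at 37C before ONE-Glo luminescence detection.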

[19] = biological target: Androgen receptor (Homo sapiens) (UniProt P10275); test: qHTS assay to identify small molecule antagonists of the androgen receptor (AR) signaling pathway using the MDA cell line (AID 743042; note: potency is the fitted concentration of half-maximal effect; nearly all actives have a fitted effect of over 55% in size)
How it was run: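 MDA-kb2 breast carcinoma cells carrying MMTV-luciferase (AR/GR responsive) were co-treated with compounds and the agonist R1881 for 16 h at 37C. Inhibition read as ONE-Glo luminescence; CellTiter-Fluor fluorescence measured in parallel for cytotoxicity.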

NNc1ccc(C(=O)O)cc1
inactive: Potency [1] | outcome [2] | Potency [3] | Potency [4] | Potency [5] | outcome [6] | outcome [7] | Potency [8] | Potency [9] | Potency [10] | Potency [11] | Potency [12] | Potency [13]

Nc1ccccc1N
inactive: Potency [1] | outcome [2] | Potency [3] | Potency [4] | Potency [5] | outcome [6] | outcome [7] | Potency [14] | Potency [8] | Potency [12] | Potency [13]
active: Potency [9] 3.86 µM | Potency [10] 31.4 µM and 10.3 µM | Potency [11] 62.6 µM and 9.15 µM

COC(=O)C1=C(C)NC(C)=C(C(=O)OCCN(C)Cc2ccccc2)C1c1cccc([N+](=O)[O-])c1 (configuration not stated)
active: Potency [15] 23.9 µM and 43.4 µM | Potency [9] 9.44 µM and 19.2 µM | Potency [10] 11.9 µM and 21.6 µM | Potency [11] 10.6 µM and 19.2 µM | Potency [12] 48.7 µM
inactive: Potency [1] | outcome [2] | Potency [3] | Potency [4] | Potency [5] | outcome [6] | outcome [7] | Potency [8] | Potency [13]

CC(C)CC(C)(O)C#CC(C)(O)CC(C)C (configuration not stated)
active: Potency [10] 54.5 µM | Potency [11] 54.5 µM
inactive: Potency [1] | outcome [2] | Potency [3] | Potency [4] | Potency [5] | outcome [6] | outcome [7] | Potency [14] | Potency [15] | Potency [8] | Potency [9] | Potency [12] | Potency [13]

CCC(C)OC(=O)c1ccc(O)cc1 (configuration not stated)
inactive: Potency [1] | outcome [2] | Potency [3] | Potency [4] | Potency [5] | outcome [6] | outcome [7] | Potency [14] | Potency [15] | Potency [8] | Potency [10] | Potency [12] | Potency [13]

CCCCC/C=C/C=C/C=O
inactive and 21.7 µM (active): Potency [10]
active: Potency [15] 49 µM | Potency [9] 19.3 µM
inactive and 17.2 µM (active): Potency [11]
inactive: Potency [1] | outcome [2] | Potency [3] | Potency [4] | Potency [5] | outcome [6] | outcome [7] | Potency [14] | Potency [8] | Potency [12] | Potency [13]

CC(=O)Oc1ccccc1C(=O)Nc1ncc([N+](=O)[O-])s1
inactive and 7.06 µM (active): Potency [12]
inactive: Potency [1] | outcome [2] | Potency [3] | Potency [4] | Potency [5] | outcome [6] | outcome [7] | Potency [13]
active: Potency [8] 11.2 µM | Potency [9] 13.3 µM | Potency [10] 10.6 µM and 62.4 µM | Potency [11] 13.3 µM

Cc1[nH]c(=O)c(C#N)cc1-c1ccncc1
inactive: Potency [1] | outcome [2] | Potency [3] | Potency [4] | Potency [5] | outcome [6] | outcome [7] | Potency [8] | Potency [9] | Potency [10] | Potency [11] | Potency [12] | Potency [13]

CCC(C)c1ccccc1O (configuration not stated)
inactive: Potency [1] | outcome [2] | Potency [3] | Potency [4] | Potency [5] | outcome [6] | outcome [7] | Potency [14] | Potency [15] | Potency [8] | Potency [9] | Potency [10] | Potency [11] | Potency [12] | Potency [13]

O=C(c1ccccc1)c1ccc(O)cc1O
inactive: Potency [1] | outcome [2] | Potency [3] | Potency [4] | Potency [5] | outcome [6] | outcome [7] | Potency [14] | Potency [15] | Potency [8] | Potency [9] | Potency [10] | Potency [12] | Potency [13]

O=C1c2cccc(O)c2C(=O)c2c(O)cccc21
inactive: Potency [1] | outcome [2] | Potency [3] | Potency [4] | Potency [5] | outcome [6] | outcome [7] | Potency [8] | Potency [9] | Potency [10] | Potency [11] | Potency [12] | Potency [13]

COC(=O)CCC(=O)OC
inactive: Potency [1] | outcome [2] | Potency [3] | Potency [4] | Potency [5] | outcome [6] | outcome [7] | Potency [14] | Potency [15] | Potency [8] | Potency [9] | Potency [10] | Potency [11] | Potency [12] | Potency [13]

CN(C)c1nc(N(C)C)nc(N(C)C)n1
inactive: fluorescence, % of fluorescein [1] 0.0818% [at 18.6 µM] and -0.032% [at 3.72 µM] | fluorescence, % of fluorescent control [2] 0.0543% [at 18.6 µM] and 0.0026% [at 3.72 µM] | fluorescence, % of fluorescent control [4] -0.0465% [at 18.6 µM] and -0.254% [at 3.72 µM] | fluorescence, % of Rose Bengal [5] 0.0258% [at 18.6 µM] and 0.364% [at 3.72 µM] | fluorescence, % of fluorescent control [6] 0.0368% [at 18.6 µM] and -0.0793% [at 3.72 µM] | fluorescence, % of fluorescein control [16] -0.0261% [at 18.6 µM] and -0.0181% [at 3.72 µM] | fluorescence, % of fluorescent control [7] 0.0942% [at 18.6 µM] and -0.004% [at 3.72 µM] | Potency [14] | Potency [15] | Potency [8] | Potency [9] | Potency [10] | activity change, negative = cytotoxicity [11] 0.358% [at 8.55 µM] | Potency [12] | Potency [13]

Nc1ncnc2nc[nH]c12
inactive: Potency [1] | outcome [2] | Potency [3] | Potency [4] | Potency [5] | outcome [6] | outcome [7] | Potency [14] | Potency [15] | Potency [9] | Potency [10] | Potency [11] | Potency [12] | Potency [13]

CC(=O)c1ccccn1
inactive: Potency [1] | outcome [2] | Potency [3] | Potency [4] | Potency [5] | outcome [6] | outcome [7] | Potency [8] | Potency [10] | Potency [11] | Potency [12] | Potency [13]

C[Si](C)(C)O[Si](C)(C)C
inactive: Potency [1] | outcome [2] | Potency [3] | Potency [4] | Potency [5] | outcome [6] | outcome [7] | Potency [8] | Potency [9] | Potency [10] | Potency [11] | Potency [12] | Potency [13]

O=C(Nc1ccc(Cl)cc1)Nc1ccc(Cl)c(Cl)c1
active: Potency [8] 4.77 µM and 7.73 µM and 6.92 µM | Potency [9] 3.35 µM and 6.08 µM and 2.73 µM | Potency [10] 2.66 µM and 4.31 µM and 2.17 µM | Potency [11] 2.66 µM and 5.42 µM and 2.17 µM | Potency [12] 3.38 µM and 1.94 µM and 3.89 µM | Potency [17] 6.01 µM and 4.36 µM | Potency [13] 24.3 µM | Potency [19] 43.1 µM and 13.7 µM
inactive: Potency [1] | outcome [2] | Potency [3] | Potency [4] | Potency [5] | outcome [6] | outcome [7] | Potency [18]
